HEK cytotox: kills HEK 293 cells | AID 1345083 | 6.6% of 94,000 active | Potency, µM (doses to about 115 µM), most hits filed as inhibitors | HEK 293 viability, ATP luminescence (CellTiter-Glo), 48-72 h; also: nearly all actives have a fitted effect of over 60% in size
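HEK 293 cells seeded at 250 cells/well were exposed to compound for 48 or 72 hr at 37 degree Celsius. Viability taken as ATP content by CellTiter-Glo luminescence.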
3T3 cytotox: kills NIH 3T3 cells. NIH 3T3 viability, CellTiter-Glo ATP luminescence, 48-72 h. Potency, µM (series often up to 96.7 µM), usual class: inhibitors. 4.3% of 94,000 active. AID 1345082; also: nearly all actives have a fitted effect of over 55% in size
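Viability of NIH 3T3 cells after 48 or 72 hr compound treatment at 37 °C was assessed by CellTiter-Glo, with luminescence imaged following a 10 min room-temperature step.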
FLuc inh: inhibitors of firefly (Photinus pyralis) luciferase | P08659 | purified P. pyralis luciferase, luminescence, biochemical | Potency, µM (highest dose often 115 µM), most hits filed as inhibitors | 2.5% of 76,000 active | AID 1347043; also: nearly all actives have a fitted effect of over 65% in size
Target sequence (P08659 whole entry, looked up): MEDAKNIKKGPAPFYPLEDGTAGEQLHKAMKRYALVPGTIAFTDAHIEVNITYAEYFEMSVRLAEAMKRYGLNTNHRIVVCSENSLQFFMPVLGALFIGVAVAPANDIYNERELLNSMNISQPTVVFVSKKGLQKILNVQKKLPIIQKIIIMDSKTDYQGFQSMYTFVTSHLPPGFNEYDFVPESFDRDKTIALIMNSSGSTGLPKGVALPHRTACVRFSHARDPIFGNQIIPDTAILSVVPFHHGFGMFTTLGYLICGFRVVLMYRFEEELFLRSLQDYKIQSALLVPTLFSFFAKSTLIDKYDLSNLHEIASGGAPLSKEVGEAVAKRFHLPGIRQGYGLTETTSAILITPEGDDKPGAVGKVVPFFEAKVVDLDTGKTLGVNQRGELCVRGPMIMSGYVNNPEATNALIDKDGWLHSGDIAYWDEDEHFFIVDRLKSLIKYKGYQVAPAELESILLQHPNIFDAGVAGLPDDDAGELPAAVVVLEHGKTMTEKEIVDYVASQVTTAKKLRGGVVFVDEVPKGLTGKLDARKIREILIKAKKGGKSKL
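FLuc 10nM, D-luciferin 10uM, ATP 10uM, Mg acetate 10mM, Tris acetate pH 7.5, Tween/BSA; cpd qHTS; enzyme added last; CCD luminescence.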
hNpr1 antagonist: blocks ANP-stimulated signaling of human Npr1 receptor; P16066; HEK293 hNpr1 GloSensor cGMP, ANP-stimulated luminescence; Potency, µM (series often up to 46.3 µM), hits mostly inhibitors; 1.6% of 76,000 active; calls by dose curve; also: nearly all actives have a fitted effect of over 60% in size
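HEK293 cells stably expressing human Npr1 and cGMP GloSensor pGS-40F, loaded 2 h with 2% GloSensor reagent, given compound 30 min at room temperature. Luminescence read before and 20 min after 0.1 nM hNppA.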
Numbers stand for hits; ! = a repeat was not active. Most compounds without a hit are left out; they make up all but 11% or so of the library. Unless noted, calls follow the shape of the dose curve; as a rule, active = well fitted curve in the direction sought with a large enough effect; inconclusive = small, poorly fitted or top-dose-only effect, or another doubt; inactive = no such curve, though single readings can be large; an effect the other way counts as inactive or inconclusive.

For CN(C)C(=O)c1ccc(-c2ncc3c(n2)OCCN(Cc2ccccc2)C3=O)cc1 the results were HEK cytotox inconclusive, 3T3 cytotox inactive, FLuc inh inactive and hNpr1 antagonist inactive.
`Cn1nccc1-c1nccc2c(=O)cc(N3CCOCC3)oc12` gave HEK cytotox inconclusive, 3T3 cytotox 50.1µM, FLuc inh inactive and hNpr1 antagonist inactive.
`Cn1ncc2c(C(=O)NC3CC3)cc(-c3ccccc3C(F)(F)F)nc21` gave HEK cytotox inactive and 3T3 cytotox inconclusive.
Screening COCCNC(=O)[C@@H]1C[C@H](Oc2cccnc2)CN1C(=O)c1cc2ccccc2[nH]1 returned HEK cytotox inactive and 3T3 cytotox inactive.
For COc1ccccc1CN1Cc2cc(NS(=O)(=O)c3ccc(C)c(F)c3)ccc2OC(C)C1=O (centres undefined) the results were HEK cytotox inconclusive, 3T3 cytotox inconclusive, FLuc inh inactive and hNpr1 antagonist inactive.
`O=C(N1CCCC(n2cc(-c3nc(-c4ccccc4)no3)nn2)C1)C1(c2ccccc2)CC1` (centres undefined) gave HEK cytotox 45µM, 3T3 cytotox inconclusive, FLuc inh inconclusive and hNpr1 antagonist 14µM.
`CC(C)CN1C(=O)CO[C@H](c2ccc(NC(=O)C3CCCC3)cc2)[C@H]1CO` gave HEK cytotox inconclusive, 3T3 cytotox inconclusive, FLuc inh inactive and hNpr1 antagonist inconclusive.
`COc1cccc(C(=O)NC2CCN(Cc3cccc(-c4ccc(F)cc4F)c3)CC2)c1` gave HEK cytotox 31.6µM! and 3T3 cytotox 35.5µM!.
`O[C@H]1[C@H](NCc2ccccc2)[C@H]2CO[C@H](O2)[C@@H]1Sc1ccccc1` gave HEK cytotox inconclusive, 3T3 cytotox inactive, FLuc inh inactive and hNpr1 antagonist inactive.
For O=C(NCc1ccccc1Cl)C1CCN(c2nccc(Nc3ccccc3F)n2)CC1 the results were HEK cytotox inconclusive and 3T3 cytotox 39.8µM.
CCN(CC)C(=O)c1cc(-c2ccccc2C(F)(F)F)nc2c1cnn2C was read as HEK cytotox inconclusive and 3T3 cytotox inactive.
Screening CC1=C[C@@H](CC#N)[C@H](C(C)C)C[C@H]1CC(=O)N1CCN(c2cnccn2)CC1 returned HEK cytotox inconclusive, 3T3 cytotox inconclusive, FLuc inh inactive and hNpr1 antagonist inconclusive.
Screening COc1nc2nc(CC3CC3)n(C)c2cc1-c1ccnc(C)c1 returned HEK cytotox inconclusive, 3T3 cytotox inconclusive, FLuc inh inactive and hNpr1 antagonist inactive.
`O=C(Nc1ccccc1)[C@H]1O[C@H](CCN2CCN(c3ccc(F)cc3)CC2)CC[C@@H]1O` gave HEK cytotox inconclusive, 3T3 cytotox inconclusive, FLuc inh inactive and hNpr1 antagonist inactive.
CCCCc1ccc(NC(=O)CN2C(=O)NC(c3ccc(Cl)cc3)C3=C2COC3=O)cc1 (centres undefined) was read as HEK cytotox 20µM, 3T3 cytotox 20µM, FLuc inh inactive and hNpr1 antagonist inactive.
Screening O=C(c1ccc(C(F)(F)F)cc1)N1CCCC(C(=O)N2CCCC2c2nc3ccncc3[nH]2)C1 (centres undefined) returned HEK cytotox inactive and 3T3 cytotox inactive.
Cc1cnc(C(=O)N2CCC(N3CC(OCC4CC4)C34CCOCC4)CC2)cn1 (centres undefined) was read as HEK cytotox inactive and 3T3 cytotox inactive.
`CC(=O)N1CCC(C2CCN(C(=O)CN3CCOCC3)C2)CC1` (centres undefined) gave HEK cytotox inactive and 3T3 cytotox inactive.
Screening CCCCc1cc(C[C@H]2CNCC[C@H]2CC(=O)N2CCC(Cc3ccccc3)CC2)no1 returned HEK cytotox inconclusive, 3T3 cytotox 28.2µM, FLuc inh inactive and hNpr1 antagonist inactive.
COC(=O)N1CCC(N2C(=O)c3c(c(C)nn3-c3ccccc3)C2C(C)C)CC1 (centres undefined) was read as HEK cytotox inconclusive and 3T3 cytotox inactive.
O=C(Nc1ccccc1)NC1CCN(Cc2cccc(-c3ccc(F)c(F)c3)c2)CC1 was read as HEK cytotox 20µM and 3T3 cytotox 16µM.
For Fc1cccc(-c2cc3c(cn2)CN(Cc2ccncc2)CCN3)c1 the results were HEK cytotox inconclusive, 3T3 cytotox inactive, FLuc inh 40µM and hNpr1 antagonist inactive.
Screening COc1ccc(C2Cn3cnc(-c4nc(-c5cccs5)no4)c3CO2)cc1 (centres undefined) returned HEK cytotox inconclusive, 3T3 cytotox inconclusive, FLuc inh 25µM and hNpr1 antagonist inconclusive.
CCOC(=O)[C@H]1[C@@H](O)C(=O)N(Cc2ccccc2)C12CCN(C(=O)N(C)C)CC2 was read as HEK cytotox inactive and 3T3 cytotox inconclusive.
Screening O=C(Cc1cccc(F)c1)N1CCCC(Cc2nc(C3CCOCC3)no2)C1 (centres undefined) returned HEK cytotox inactive, 3T3 cytotox inactive, FLuc inh inactive and hNpr1 antagonist inactive.
COCCCNC(=O)CCC1CCN(S(=O)(=O)c2ccccc2C)CC1 was read as HEK cytotox inactive and 3T3 cytotox inactive.
Cc1ccc(Nc2ccnc(N3CCCN(C(=O)C4CCCC4)C3)n2)cc1 was read as HEK cytotox 12.6µM and 3T3 cytotox inconclusive.
`O=C(c1ccccc1Cl)N1CCCC2(C1)Nc1cccnc1NC2=NC1CCCC1` (centres undefined) gave HEK cytotox inactive, 3T3 cytotox inactive, FLuc inh inactive and hNpr1 antagonist inactive.
`COc1cccc(CNC(=O)C2CCCCc3nnc(-c4ccccc4)n32)c1` (centres undefined) gave HEK cytotox inactive and 3T3 cytotox inactive.
Screening O=C(NC1CCCC1)C1CCCN1c1nccc(Nc2ccccc2F)n1 (centres undefined) returned HEK cytotox inconclusive and 3T3 cytotox inactive.
Screening O=C(NCCCc1ccccc1)C1CCN(c2nccc(Nc3ccccc3F)n2)CC1 returned HEK cytotox 35.5µM and 3T3 cytotox inconclusive.
`Cc1cc(C)cc(-c2[nH]nc3ncc(-c4ccsc4)nc23)c1` gave HEK cytotox inconclusive, 3T3 cytotox 25µM, FLuc inh inactive and hNpr1 antagonist inactive.
CCOc1ccc(CC(=O)N2CCCN(C)c3ccccc32)cc1 was read as HEK cytotox 89µM, 3T3 cytotox inconclusive, FLuc inh inactive and hNpr1 antagonist inactive.
Cn1ncc2c(C(=O)NCC3CC3)cc(-c3ccc(C(F)(F)F)cc3)nc21 was read as HEK cytotox 31.6µM and 3T3 cytotox inconclusive.
For CC1CCCN(C(=O)CN2CCCc3nc(-c4ccccc4)ncc3C2=O)C1 (centres undefined) the results were HEK cytotox 79µM, 3T3 cytotox inactive, FLuc inh inactive and hNpr1 antagonist inactive.
Cc1nn(-c2ccc(C(C)(C)C)cc2)c(C)c1[C@@H]1C=C[C@@H](NC(=O)NCc2ccccc2)C1 was read as HEK cytotox 28µM, 3T3 cytotox inconclusive, FLuc inh inconclusive and hNpr1 antagonist 18µM.
`CNC(=O)CCn1ncc2cc(OCc3ccccc3-c3ccc(F)c(Cl)c3)ccc21` gave HEK cytotox 100µM, 3T3 cytotox 79µM, FLuc inh inconclusive and hNpr1 antagonist inconclusive.
Screening CN(C)C(=O)CNC(=O)c1cccc(-c2ccc(C(F)(F)F)cc2)c1 returned HEK cytotox 40µM and 3T3 cytotox inconclusive.

High-throughput results: PubChem, National Center for Advancing Translational Sciences (NCATS)
